Structures are written as SMILES. The source made the active and inactive calls. Rule for the calls: active = hit-call score of the fitted dose curve at least 0.9, where 1 is the maximum; inactive = score below 0.9.

Consider 40 molecules from PubChem BioAssay (EPA / NIEHS).

Read-out in the assay: growth arrest and DNA damage 45 (GADD45A), GADD45A (gene 1647)
Put plainly: LTEA_HepaRG_GADD45A: Life Technologies and Expression Analysis (LTEA) Assay for growth arrest and DNA damage 45 (GADD45A) using HepaRG (AID 2283458). The following applies: mRNA level, 48 h; actives raise or lower the signal. How it is done: LTEA_HepaRG is a cell based, multiplexed-readout assay that uses HepaRG, a human liver cell line, with measurements taken at 48 hours after chemical dosing on a 96-well plate.LTEA_HepaRG_GADD45A is one of 102 assay component(s) measured in the LTEA HepaRG cell culture assay. It is a marker of Oxidative Stress.Data from the assay component LTEA_HepaRG_GADD45A was analyzed into 1 endpoint. This assay endpoint, LTEA_HepaRG_GADD45A, was analyzed with bidirectional fitting relative to DMSO as the negative control and baseline of activity. Using a type of inducible reporter, measures of mRNA induction for gain or loss-of-signal activity can be used to understand regulation of transcription factor activity. To generalize the intended target to other relatable targets, this assay endpoint is annotated to the cell cycle intended target family, where the subfamily is Oxidative Stress.
A total of 1060 chemcials from the ToxCast library were tested in eight-point concentration-response experiments. Cell culture and cytotoxicity assays were conducted at Thermo Fisher Scientific's Custom Services facility (Madison, WI). A single lot of human HepaRG cells (Thermo Fisher Scientific, Frederick, MD) was used for the cell culture experiments. 96-well format collagen type I coated plates of human HepaRG cells were prepared using established methods. Briefly, cryopreserved HepaRG cells were thawed, plated at a density of approximately 100,000 cells/well in HepaRG Thaw, Plate, and General Purpose media (HPRG770, Thermo Fisher Scientific), and incubated for 48 hours. 0.5% DMSO was selected as vehicle control to balance the requisite need of DMSO in HepaRG cultures to maintain differentiation (for example, baseline metabolism, proportions of hepatocytes vs. cholangiocytes), while enabling further hepatic receptor pathway activation (for example, PXR and CAR) in response to chemical exposure. 48 hours after plating, the culture medium was replaced with HepaRG Serum-Free Incudtion Media. Cells were exposed to each test chemical in duplicate and maintained in CO2 incubators for another 48 hours. Chemical plates were thawed to room temperature and 200x concentrations of treatment groups were prepared. 8-point conentration-reponse curves were made with the highest exposure at 100 uM, followed by half-log dilutions, all in 0.5% DMSO. Each test plate contained variouse controls, induction positive controls (1mM phenobarbital), cytotoxicity positive controls ([…] aflatoxin B1), vehicle controls (0.5% DMSO), and total lysis controls (0.5% DMSO). Cell morphology images were taken using an Essen IncuCyte FLR automated microscope, with six 96-well plates imaged in about 24 minutes. Images were captured and exported and JPEG files. Spent culture media was transfered to black-well plates for the LDH assay, and remaining media was sorted at -80 C for later use. Cells were treated with RLT buffer and frozen until shipped for gene expression analysis. Total RNA was isolated from the cell suspension in 75 uL of Buffer RLT (Qiagen, Germantown, MD 20874) by Quintiles/Expression Analysis (Durham, NC) using a custom isolation procedure. Total RNA from each plate well was transferred to a preamplification plate. Fluidigm's 96.96 Dynamic ArrayTM (Fluidigm, Amsterdam, the Netherlands) technology was used for gene expression analyses by quantitative reverse transcription polymerase chain reaction (qRT-PCR, performed by Quintiles/Expression Analysis, Durham, NC)89. Standard TaqManTM Assays (Applied Biosystems/ThermoFisher Scientific, Foster City, CA) were used to assess the expression of 93 genes selected based on their selectivity and sensitivity to important hepatic receptors known to be modulated by environmental chemicals; importance in human hepatocyte functionality; and hepatotoxicity. […]
On to `COCC(C)OCC(C)O` (stereo not given), for which the call was inactive.
For the molecule `O=C(O)c1ccccc1C(c1ccc(O)cc1)c1ccc(O)cc1`, the call was inactive.
Same read-out and setting: then `CCCCCCCCCCCCCCCS(=O)(=O)Oc1ccccc1`, with “inactive”; and `ClC1=C(Cl)C(Cl)(Cl)C(Cl)=C1Cl`, with “inactive”.
A word on the AC50: it is the concentration at which the activity in the assay is half-maximal. On to `CCc1nn(C2CCCCC2)c2cc(C3(C#N)CCC(C(=O)O)CC3)ccc12` (stereo not given), for which the AC50 is 77.6 µM (active).
Take `c1ccc2c(c1)ccc1ccccc12`: the outcome was inactive.
Same read-out and setting: then `CN1CCC[C@H]1c1cccnc1`, with “inactive”.
On the same count and under the same terms, then `Cc1cc(C)c(O)c(C)c1`, with “inactive”; and `CCCCCCC(=O)O`, with “inactive”.
With `Oc1cc2ccccc2c2ccccc12`, the result was inactive.
`CCc1ccc(CCOc2ccc(CC3SC(=O)NC3=O)cc2)nc1` (stereo not given): the AC50 is 50 µM (active).
On to `CC(C)CCCCCCOC(=O)CCCCC(=O)OCCCCCCC(C)C`, for which the molecule was called inactive.
As for `CC(C)(C)CC(C)(C)c1ccc(O)c(-n2nc3ccccc3n2)c1`, the result was inactive.
On the same count and under the same terms, then `CC(C)(C)c1ccc(O)c(C(C)(C)C)c1`, with “inactive”.
As to `CC[C@H](c1ccc(O)cc1)[C@@H](CC)c1ccc(O)cc1`, the half-maximal activity concentration (AC50) was 77 µM (active).
As for `C=C(C)C(=O)OCCC(F)(F)C(F)(F)C(F)(F)C(F)(F)C(F)(F)C(F)(F)F`, the molecule was called inactive.
On to `COc1ccc([N+](=O)[O-])cc1N`, for which the molecule was classed as inactive.
As for `NC(=O)N1C(=O)C(C(=O)c2cc(Cl)cs2)c2cc(F)c(Cl)cc21` (stereo not given), the AC50 is 36 µM (active).
As for `CCCCCCCCOC(=O)CCCCCCCCC(=O)OCCCCCCCC`, the molecule was classed as inactive.
Still for that read-out and setting: then `O=c1c(-c2ccc(O)cc2)coc2cc(O)ccc12`, with “inactive”; and `CC(C)(C)c1cccc(C(C)(C)C)c1O`, with “inactive”.
Same read-out and setting: then `CN1CCN(c2ccccc2/C=C2\SCCN(c3ccc(Cl)c(Cl)c3)C2=O)CC1`, with “inactive”; and `CCN(CC)CCNc1ccc(CNC=O)c2sc3ccc(OC)cc3c(=O)c12`, with “inactive”.
The same measure, in the same setting: then `Nc1cccc2c(N)cccc12`, with “inactive”.
In the case of `OCCC(F)(F)C(F)(F)C(F)(F)C(F)(F)C(F)(F)C(F)(F)C(F)(F)C(F)(F)F`, the outcome was inactive.
The same measure, in the same setting: then `Cc1cc(CCN2CCN(c3nsc4ccccc34)CC2)cc2c1NC(=O)CC2(C)C`, with “inactive”; and `OCCC(F)(F)C(F)(F)C(F)(F)C(F)(F)C(F)(F)C(F)(F)F`, with “inactive”; and `COC(=O)CCCCC(=O)OC`, with “inactive”.
Same read-out and setting: then `CC(O)CO` (stereo not given), with “inactive”.
Still for that read-out and setting: then `CCCOC(=O)c1ccc(O)cc1`, with “inactive”; and `CC(=O)NC1(c2cccc(F)c2)CCN(CC[C@@]2(c3ccc(Cl)c(Cl)c3)CN(c3ccccc3)C(=O)CO2)CC1`, with “inactive”.
As for `Oc1cccc(O)c1`, the call was inactive.
As for `COCC(C)O` (stereo not given), the molecule was classed as inactive.
Take `Cc1oc(-c2ccccc2)nc1CCOc1ccc(C[C@H](Nc2ccccc2C(=O)c2ccccc2)C(=O)O)cc1`: the half-maximal activity concentration (AC50) is 12.4 µM (active).
Turning to `CCCCCCCCCCCCc1ccccc1S(=O)(=O)O`, the result was inactive.
Take `NC(=O)N(O)[C@@H]1C=C[C@H](Oc2cccc(Oc3ccc(F)cc3)c2)C1`: the half-maximal activity concentration (AC50) was 64 µM (active).
In the case of `CCCCCCCC(=O)O`, the molecule was classed as inactive.
The same measure, in the same setting: then `CN(C)C=O`, with “inactive”; and `OC1CCCCC1`, with “inactive”; and `CCCCOCCO`, with “inactive”.
